From PubChem BioAssay (NCI)
Compounds without any hit were thinned out: in the full panel of roughly 83,000, 20% have a hit.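 How to read the values: 0–100, growth inhibition (40 = 60% inhibited); 0, no net growth; -100 to 0, cell death (-40 = 40% of starting cells died; -100 = all dead).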 Activity calls are given as the source filed them. How the source made its calls: active means growth percent below 10; inactive means the rest.

Tested on: 786-0 renal
Assay: NCI-60 one-dose screen, 48 h (100 = growth as untreated, 0 = no growth, -100 = all killed)
Details: 10 µM

**Q.** How did the growth turn out when `CCCCCCCCCCC1CO1` (stereo unspecified) was run?
**A.** 101% (inactive)

**Q.** How did the growth turn out when `CC(=Nc1ccccc1)C1=C(O)C(Cc2cccc(F)c2)NC1=O` (stereo unspecified) was run?
**A.** 15.3% (inactive)

**Q.** Which growth does the source give for `O=[N+]([O-])c1ccc(S(=O)(=O)NN=C2CCCCC2)cc1` here?
**A.** 103% (inactive)

**Q.** How did the growth turn out when `CC(=O)OCC(=O)[C@@]1(O)CC[C@H]2[C@@H]3CC[C@@H]4C[C@H](O)CC[C@]4(C)[C@H]3C(=O)C[C@@]21C` was run?
**A.** 105% (inactive)

**Q.** Which growth does the source give for `CC1CCC(C(=O)O)N1` (stereo unspecified) here?
**A.** 100% (inactive)

**Q.** For `O=P(O)(O)OCC(O)CO` (stereo unspecified), which growth is on record?
**A.** 101% (inactive)

**Q.** Which growth does the source give for `COc1cccc(/C=N/NC(=S)NC2CC3CCC2C3)c1O` (stereo unspecified) here?
**A.** 86.3% (inactive)

**Q.** Which growth does the source give for `CCn1c(=O)n(C)c2c(=O)n(C)c(=O)n(C)c21` here?
**A.** 109% (inactive)

**Q.** Which growth does the source give for `CC(=O)c1ccc(N=C(C#N)C2=C(O)c3ccccc3C2=O)cc1` here?
**A.** 103% (inactive)

**Q.** How did the growth turn out when `O=[N+]([O-])c1cccc(N=Nc2ccc(O)cc2O)c1` was run?
**A.** 74% (inactive)

**Q.** With `COc1ccc(-c2cc3c(nn2)-c2ccccc2C3=O)cc1` as the compound, how does the growth read?
**A.** 25.8% (inactive)

**Q.** How did the growth turn out when `COc1cc2nn(-c3ccccc3N)nc2cc1OC` was run?
**A.** 95.7% (inactive)

**Q.** How did the growth turn out when `CC1CC(O)C2C3(C)CCCC2(COC3=O)C12CCC1(CCOC1=O)O2` (stereo unspecified) was run?
**A.** 99.1% (inactive)

**Q.** For `NC(=S)N/N=C/c1ccc(N)cc1`, which growth is on record?
**A.** 99.9% (inactive)

**Q.** With `O=C(O)COCC(=O)O` as the compound, how does the growth read?
**A.** 110% (inactive)

**Q.** Which growth does the source give for `Cc1cc(N)c(S(=O)(=O)O)c(N)c1` here?
**A.** 105% (inactive)

**Q.** With `S=C1CCCCCN1` as the compound, how does the growth read?
**A.** 107% (inactive)

**Q.** How did the growth turn out when `O=c1[nH][nH]c(=O)c2cc([N+](=O)[O-])ccc12` was run?
**A.** 106% (inactive)

**Q.** For `CC(=O)OCCO`, which growth is on record?
**A.** 101% (inactive)

**Q.** For `C/C(=N/NC(N)=O)c1ccco1`, which growth is on record?
**A.** 99.9% (inactive)

**Q.** With `CC1CCCCN1C(=S)Nc1ccc(S(=O)(=O)N2CCCCC2)cc1` (stereo unspecified) as the compound, how does the growth read?
**A.** 92.6% (inactive)

**Q.** How did the growth turn out when `COC(=O)c1ccc(C(C)C)cc1` was run?
**A.** 100% (inactive)

**Q.** Which growth does the source give for `OCC(O)C(O)C(O)C(O)/C=N/O` (stereo unspecified) here?
**A.** 96.8% (inactive)

**Q.** Which growth does the source give for `Cc1ccc(S(=O)(=O)O)c(C)c1` here?
**A.** 103% (inactive)

**Q.** How did the growth turn out when `COCCOC(=O)c1ccc(C(C)C)cc1` was run?
**A.** 93.8% (inactive)

**Q.** For `CCNc1nc2c(cnn2C)c(=O)[nH]1`, which growth is on record?
**A.** 101% (inactive)

**Q.** How did the growth turn out when `NCCCN` was run?
**A.** 104% (inactive)

**Q.** With `COc1cc2c3cc1Oc1c(OC)c(OC)cc4c1C(Cc1ccc(O)c(c1)Oc1ccc(cc1)CC3N(C)CC2)N(C)CC4` (stereo unspecified) as the compound, how does the growth read?
**A.** 32.3% (inactive)

**Q.** How did the growth turn out when `O=[N+]([O-])c1ccccc1N=Nc1ccc(O)cc1O` was run?
**A.** 108% (inactive)

**Q.** How did the growth turn out when `CCOC(=O)c1ccc(NC(=S)P(=O)(c2ccccc2)c2ccccc2)cc1` was run?
**A.** 101% (inactive)

**Q.** `CCCCOC(=O)c1ccc(C(C)C)cc1` was tested. Which growth did it give?
**A.** 95.4% (inactive)

**Q.** How did the growth turn out when `CC1C(=O)c2ccccc2CC1C(=O)O` (stereo unspecified) was run?
**A.** 110% (inactive)

**Q.** Which growth does the source give for `CNc1nc(NC)c2cn[nH]c2n1` here?
**A.** 101% (inactive)

**Q.** For `CC(=O)/C(Cc1ccccc1)=N/O`, which growth is on record?
**A.** 102% (inactive)

**Q.** With `COc1cc(C2c3cc4c(cc3C3OC(=O)C2C3CO)OCO4)cc(OC)c1OC` (stereo unspecified) as the compound, how does the growth read?
**A.** 14.4% (inactive)

**Q.** How did the growth turn out when `CCCC(C)OCC(=O)O` (stereo unspecified) was run?
**A.** 107% (inactive)
